Screening data deposited in PubChem by National Center for Advancing Translational Sciences (NCATS).
GALK inhibitor: inhibits human galactokinase | recombinant GALK, Kinase-Glo ATP luminescence, 1 h | P51570 | 44,000 tested, under 10 active | Potency, µM (doses to about 57.5 µM), for inactives: at the highest dose activity, negative = inhibition, hits mostly inhibitors;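 further: plate controls were full GALK reaction for no effect and reaction lacking GALK for full effect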
Target sequence (P51570 whole entry, looked up): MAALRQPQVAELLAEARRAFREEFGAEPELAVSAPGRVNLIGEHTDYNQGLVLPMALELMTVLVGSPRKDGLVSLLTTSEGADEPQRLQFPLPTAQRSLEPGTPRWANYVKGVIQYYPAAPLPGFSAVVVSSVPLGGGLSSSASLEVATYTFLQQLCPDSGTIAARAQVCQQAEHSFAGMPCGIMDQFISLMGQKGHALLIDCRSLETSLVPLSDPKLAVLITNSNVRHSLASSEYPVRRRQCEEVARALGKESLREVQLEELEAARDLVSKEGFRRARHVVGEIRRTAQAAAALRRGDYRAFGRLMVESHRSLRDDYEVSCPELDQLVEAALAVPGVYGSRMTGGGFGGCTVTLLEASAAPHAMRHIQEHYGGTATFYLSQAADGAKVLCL
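5 nM GALK with 35 µM ATP and 100 µM galactose in HEPES pH 8.0, MgCl2, NaCl, DTT, BSA; 1 h RT reaction, remaining ATP detected by Kinase-Glo Plus luminescence after 10 min; qHTS concentration series.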
pS6 MEF inh: inhibitors of mTORC1 signaling in Tsc2-/- p53-/- MEF cells; Tsc2-/- p53-/- MEF, phospho-rpS6 immunofluorescence/PI, 24 h; Potency, µM (titrated, usually from 38.3 µM), for the others: at the top dose activity change, negative = inhibition, most hits filed as inhibitors; 44,000 tested, 0.78% active; AID 493208;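 further: potency means the concentration at half of the fitted maximal effect; plate controls were DMSO for no effect and rapamycin for full effect; nearly all actives have a fitted effect of over 50% in size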
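Readout is phospho-S6 Alexa 488 signal normalized to PI per well, reported as % active cells with thresholds set from rapamycin (7.5 nM) and DMSO controls. Cells: Tsc2-/-, p53-/- MEFs, 24 hrs compound at 37 C; PI cell number serves as viability.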
S16 viability: S16 Schwann cell cytotoxicity. S16 Pmp22-F2sN Schwann cells viability, CellTiter-Glo, 24 h. Potency, µM (top dose mostly 57.5 µM), without a hit: at the top dose activity change, negative = cytotoxicity, usual class: cytotoxic. 43,000 tested, 0.48% active. AID 1508642; further: potency means the concentration at half of the fitted maximal effect; on the % scale 0 is the no-effect control and ±100 the full control effect; nearly all actives have a fitted effect of over 65% in size
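Seed 500-1,000 S16 Pmp22-F2sN cells per well in phenol-red-free DMEM with 10% heat-inactivated FBS; pin-add 23 nL compound; incubate 24 h at 37C; add CellTiter-Glo, wait 15 min protected from light; read luminescence.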
PTAP-TSG101 blk: TSG101-PTAP interaction inhibition, HIV-1 budding. 44,000 tested, under 10 active. Potency, µM (series often up to 115 µM), hits mostly inhibitors. Q99816. Fluorescence polarization, FITC-PTAP peptide/Tsg101, 20 min; further: potency means the concentration at half of the fitted maximal effect; 0% is about no effect
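qHTS FP binding, 20 min r.t.: 10 uM Tsg101 domain + 50 nM FITC-PTAP peptide, pH 7.5 HEPES buffer with TCEP and EDTA.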
PMP22 txn prim: PMP22 gene transcription modulation | S16 Pmp22-F2sN Schwann cells (luciferase reporters placed in the Pmp22 gene), FLuc/NLuc coincidence luminescence, 24 h | Potency, µM (titrated, usually from 57.5 µM), without a hit: at the highest dose activity change, negative = inhibition, usual class: inhibitors | 43,000 tested, 2% active; active means clear falling dose curves in both reporters; inconclusive means both reporters move, but less clearly or upward; inactive means either reporter flat; the % is the NLuc reporter signal; further: potency means the concentration at half of the fitted maximal effect; on the % scale 0 is the no-effect control and ±100 the full control effect
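Transcriptional readout in edited S16(c9) cells: two luciferases reported from the Pmp22 locus, measured in turn after 24 h compound incubation.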
Starred values were filed as active, the others as inactive. In the library only some 2.8% were active in any assay of this set; here they are far more common. Unless noted, the call rests on the fitted dose curve; in most records, active means well fitted curve in the direction sought with a large enough effect; inconclusive means small, poorly fitted or top-dose-only effect, or another doubt; inactive means no such curve, though single readings can be large; an effect the other way counts as inactive or inconclusive.

What do the screens show for `Cc1ccn2c(Nc3ccc4c(c3)OCCO4)c(-c3ccc(N(C)C)cc3)nc2c1`?
GALK inhibitor: 4%; pS6 MEF inh: -6%; S16 viability: -4%; PTAP-TSG101 blk: inactive; PMP22 txn prim: -9%

How did CCn1cc(C(=O)N2CCN(c3ccccc3F)CC2)c(=O)c2cc(S(=O)(=O)N(C)C)ccc21 do in these assays?
GALK inhibitor: 5%; pS6 MEF inh: -3%; S16 viability: 2%; PTAP-TSG101 blk: inactive; PMP22 txn prim: 2%

Results for CCOc1ccc(CCNC(=O)CCCc2nnc3n(CC(C)C)c(=O)c4sccc4n23)cc1 ?
GALK inhibitor: -8%; pS6 MEF inh: -2%; S16 viability: -6%; PTAP-TSG101 blk: inactive; PMP22 txn prim: -11%

What do the screens show for `CC(=O)c1cccc(NS(=O)(=O)c2cc(-c3cnc(C4CC4)o3)ccc2C)c1`?
GALK inhibitor: 1%; pS6 MEF inh: -11%; S16 viability: inconclusive; PTAP-TSG101 blk: inactive; PMP22 txn prim: 17µM*

Results for Cc1c(Cl)ccc2sc(NC(=O)c3ccc(S(=O)(=O)N4CCCc5ccccc54)cc3)nc12 ?
GALK inhibitor: 0%; pS6 MEF inh: 15µM*; S16 viability: 12%; PTAP-TSG101 blk: inactive; PMP22 txn prim: -17%

How did COc1cc(C2NC(=O)NC(C)=C2C(=O)Nc2cc(C)cc(C)c2)ccc1O (configuration not stated) do in these assays?
GALK inhibitor: 1%; pS6 MEF inh: -8%; S16 viability: 11%; PTAP-TSG101 blk: inactive; PMP22 txn prim: 1%

What do the screens show for `CCc1ccc(NC(=O)CSc2nnc(-c3cc4occc4n3C)n2-c2ccccc2C)cc1`?
GALK inhibitor: -5%; pS6 MEF inh: -15%; S16 viability: -18%; PTAP-TSG101 blk: inactive; PMP22 txn prim: 12%

How did COc1ccccc1NC(=O)c1c(NCc2ccc(C)o2)sc2c1CCCCC2 do in these assays?
GALK inhibitor: 2%; pS6 MEF inh: inconclusive; S16 viability: 5%; PTAP-TSG101 blk: inactive; PMP22 txn prim: 14µM*

Results for Cc1ccc(CN2C(=O)C(O)(CC(=O)c3ccc(C)cc3)c3ccccc32)cc1 (configuration not stated) ?
GALK inhibitor: 1%; pS6 MEF inh: 9.3µM*; S16 viability: inconclusive; PTAP-TSG101 blk: inactive; PMP22 txn prim: 7.6µM*

How did COC(=O)c1c(-c2ccc(Cl)cc2)noc1N1CCN(c2ccc(OC)cc2)CC1 do in these assays?
GALK inhibitor: 3%; pS6 MEF inh: 2%; S16 viability: inconclusive; PTAP-TSG101 blk: inactive; PMP22 txn prim: 6µM*

How did O=S(=O)(NCCc1csc2nc(-c3ccc(F)cc3)nn12)c1ccc2c(c1)OCCO2 do in these assays?
GALK inhibitor: 0%; pS6 MEF inh: 0%; S16 viability: inconclusive; PTAP-TSG101 blk: inactive; PMP22 txn prim: inconclusive

How did CCOc1ccc(-c2cn3c(n2)sc2cc(C(=O)NCCCN(CC)CC)ccc23)cc1 do in these assays?
GALK inhibitor: 0%; pS6 MEF inh: -4%; S16 viability: 10µM*; PTAP-TSG101 blk: inactive; PMP22 txn prim: 4.5µM*

How did Cc1ccc(C)c(NC(=O)c2nc(S(=O)(=O)Cc3ccc(F)cc3)ncc2Cl)c1 do in these assays?
GALK inhibitor: -2%; pS6 MEF inh: 2.1µM*; S16 viability: inconclusive; PTAP-TSG101 blk: inactive; PMP22 txn prim: 7.6µM*

Results for COc1ccc(Cl)cc1NC(=O)c1cc(C)nn1-c1ccccc1 ?
GALK inhibitor: 8%; pS6 MEF inh: -2%; S16 viability: -7%; PTAP-TSG101 blk: inactive; PMP22 txn prim: 1%

What do the screens show for `Cc1ccc(/C=C(\C#N)c2nc(-c3cc4c(ccc5ccccc54)oc3=O)cs2)cc1`?
GALK inhibitor: 1%; pS6 MEF inh: 3%; S16 viability: -6%; PTAP-TSG101 blk: inactive; PMP22 txn prim: 0%

What do the screens show for `Cc1ccc(NC(=O)C2CCCN(S(=O)(=O)c3ccc(C)cc3)C2)cc1` (configuration not stated)?
GALK inhibitor: 1%; pS6 MEF inh: -4%; S16 viability: -5%; PTAP-TSG101 blk: inactive; PMP22 txn prim: 7%

How did CCOc1ccc(NC(=O)c2nc(S(=O)(=O)Cc3ccccc3F)ncc2Cl)cc1 do in these assays?
GALK inhibitor: 8%; pS6 MEF inh: 3.7µM*; S16 viability: 5µM*; PTAP-TSG101 blk: inactive; PMP22 txn prim: 1.3µM*

Results for COc1cccc(NS(=O)(=O)c2ccc(-c3cc(C)no3)s2)c1 ?
GALK inhibitor: 4%; pS6 MEF inh: -11%; S16 viability: inconclusive; PTAP-TSG101 blk: inactive; PMP22 txn prim: 1%

What do the screens show for `COC(=O)c1c(C)oc2ccc(N(C(=O)c3ccncc3)S(=O)(=O)c3cc(C)ccc3C)cc12`?
GALK inhibitor: -1%; pS6 MEF inh: inconclusive; S16 viability: inconclusive; PTAP-TSG101 blk: inactive; PMP22 txn prim: 12µM*

What do the screens show for `COC(=O)c1c(-c2ccc(Cl)cc2)noc1N1CCN(c2ccc(C(C)=O)cc2)CC1`?
GALK inhibitor: 1%; pS6 MEF inh: -15%; S16 viability: inconclusive; PTAP-TSG101 blk: inactive; PMP22 txn prim: 2.7µM*

How did COc1cccc(C(=O)NC(c2ccc(Cl)cc2)c2cc(Cl)c3cccnc3c2O)c1 (configuration not stated) do in these assays?
GALK inhibitor: 0%; pS6 MEF inh: -2%; S16 viability: 5µM*; PTAP-TSG101 blk: inactive; PMP22 txn prim: 4.6µM*

How did CCOC(=O)c1cc(-c2ccc(OC)c(S(=O)(=O)NC3CCCCC3)c2)on1 do in these assays?
GALK inhibitor: 2%; pS6 MEF inh: 4%; S16 viability: inconclusive; PTAP-TSG101 blk: inactive; PMP22 txn prim: inconclusive

Results for Cc1cc(C)cc(NC(=O)Cn2cc(C(=O)C3CCCCC3)c3ccccc32)c1 ?
GALK inhibitor: 6%; pS6 MEF inh: -25%; S16 viability: 2%; PTAP-TSG101 blk: inactive; PMP22 txn prim: inconclusive
